Screening data deposited in PubChem by National Center for Advancing Translational Sciences (NCATS).
Sampled rows, rich in hits. Any-hit rate of the full collection: about 3%.
HBB splice mod: modulators of hemoglobin beta chain splicing | 65,000 compounds, 0.06% hits | Potency, µM (series often up to 46.1 µM), most hits filed as activators | HBB splicing reporter cell assay, activation; EGFP reporter with mutant IVS2-654 intron; response scale: normalised to 500 nM splice-correcting PNA
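Compounds were applied for 2 days to HeLa EGFP-654 cells, 500/well in Optimem with 2% FCS. The reporter's EGFP is disrupted by mis-splicing of beta-globin intron IVS2-654. Readout: summed well GFP fluorescence from 488 nm laser scanning; reference was 500 nM antisense […] 654 PNA.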
Tau filament bind: binds recombinant human tau filaments | P10636 | recombinant tau filaments, thioflavin S fluorescence, 15 h; filaments grown with octadecylsulfate alongside compound | Potency, µM (highest dose often 57.1 µM) | 71,000 compounds, 2% hits | AID 596;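 also: actives lower thioflavin S fluorescence by blocking filaments or displacing dye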
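His-tagged recombinant human tau (exons 2, 3, 10; 1 uM final) fibrillized with 30 uM sodium octadecylsulfate, 15 h at 37 C, in pH 7.4 HEPES buffer with 10 uM thioflavine S and 5 mM DTT. Reduced ThS fluorescence (450/510 nm) marks activity.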
GFP derepression: derepresses silenced GFP locus in mouse C127i cells; mouse C127i GFP locus derepression, cytometry, 30 h; Potency, µM (doses to about 46.1 µM); AID 597; 68,000 compounds, 0.09% hits
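Murine C127i mammary cells carrying a silenced, stably integrated CMV-driven GFP reporter were treated with compound for 30 hours at 37 C. After PBS washes, GFP-positive cells were counted by laser-scanning microplate cytometry.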
ERK AVP block: vasopressin-driven ERK pathway inhibition. Potency, µM (top dose mostly 57.5 µM), hits mostly inhibitors. HEK293-V1b, vasopressin-stimulated pERK AlphaScreen. 72,000 compounds, 0.99% hits. AID 995; also: nearly all actives have a fitted effect of over 55% in size
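Overnight-seeded V1b-HEK293 cells in 1% FBS got compound, then vasopressin (25 nM final, 5 min, 37C), then lysis buffer. AlphaScreen detection of phospho-ERK; activity normalized to basal and full-stimulation controls.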
UbGFP stabilizer: proteasome inhibitors stabilizing ubiquitin-GFP reporter; Ubiquitin-GFP reporter cells, proteasome inhibition, GFP fluorescence; response scale: untreated = 0%, 10 µM MG-132 = 100%; Potency, µM (highest dose often 45.9 µM), most hits filed as activators; 67,000 tested, under 10 active; AID 526; active = well fitted activation curve with a large enough effect, not every such curve was filed as active; inconclusive = small, poorly fitted or top-dose-only effect, or another doubt; inactive = no such curve, though single readings can be large or run the other way
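Proteasome blockade was scored as a rise in GFP-expressing U2OS cells carrying a ubiquitin(G76V)-GFP construct, imaged after 4 hr compound treatment at 37 °C across a 46 uM–2.9 nM series.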
Hsp90 Hop PPI: changes Hsp90-Hop TPR2A binding signal, up or down | AlphaScreen TPR2A-His6 binding biotin-Hsp90 C-terminal peptide | Potency, µM (series often up to 57 µM) | 71,000 compounds, 0.44% hits; active = well fitted curve in either direction with a large enough effect; inconclusive = small, poorly fitted or top-dose-only effect, or another doubt
Each line names hits and unclear results; the compound was inactive in the other large screens. Unless noted, calls follow the shape of the dose curve; as a rule, active = well fitted curve in the direction sought with a large enough effect; inconclusive = small, poorly fitted or top-dose-only effect, or another doubt; inactive = no such curve, though single readings can be large; an effect the other way counts as inactive or inconclusive.

O=C(O)CCCNc1cc(N2CCC3(CC2)OCCO3)c2noc3c2c1C(=O)c1ccccc1-3	Tau filament bind 16µM, Hsp90 Hop PPI 3.2µM
Cc1ccc(S(=O)(=O)OC2CCN(C)CC2)cc1	none
COc1ccccc1-c1cc(C(=O)N2CCc3ccccc3C2)no1	Hsp90 Hop PPI inconclusive
O=C(O)COCCN1CCN([C@@H](c2ccccc2)c2ccc(Cl)cc2)CC1	none
CCn1c(C(=O)N2CCCC(C(=O)NCCCc3ccccc3)C2)cc2sccc21 (stereo unspecified)	ERK AVP block 15.8µM
N#C/C(=C\c1ccc(O)c(O)c1)C(=O)NCCCCc1ccccc1	Tau filament bind inconclusive, ERK AVP block 40µM (no result: HBB splice mod)
O=C(c1ccccc1C(=O)N1CCN(c2ccc(F)cc2)CC1)N1CCN(c2ccc(F)cc2)CC1	ERK AVP block 39.8µM
C1CCOC1	none (no result: GFP derepression, UbGFP stabilizer)
O=C(CSCc1ccccc1)N1CCN(c2ccc(F)cc2)CC1	none
CN(C)c1ccc(C2(c3ccc(N(C)C)cc3)OC(=O)c3cc(N(C)C)ccc32)cc1	Hsp90 Hop PPI 2.5µM (no result: GFP derepression, UbGFP stabilizer)
CC1Cc2ccccc2N1Cc1nc2scc(-c3cccs3)c2c(=O)[nH]1 (stereo unspecified)	Tau filament bind 13µM
CNC(=O)Oc1ccc2c(c1)C1(C)CCN(C)C1N2C (stereo unspecified)	none (no result: HBB splice mod, Tau filament bind, GFP derepression, UbGFP stabilizer, Hsp90 Hop PPI)
O=C(c1cc2nc(-c3ccco3)cc(C(F)(F)F)n2n1)N1CCCCCC1	Tau filament bind 12.6µM
CC(C)CCNC(=O)c1cnn2c(C(F)(F)F)cc(-c3ccco3)nc12	Tau filament bind 15.8µM
CN1CCc2cc(O)c(O)cc2[C@H](c2ccccc2)C1	ERK AVP block inconclusive
CCOc1cccc(=O)c2c(C)n(Cc3ccco3)c(C)c12	Tau filament bind 3.98µM, GFP derepression inconclusive
O=C(CN1CCCC1)NCC12CC3CC(CC(C3)C1)C2	Tau filament bind 32µM
O[Si@](CCCN1CCCCC1)(c1ccc(F)cc1)C1CCCCC1	none
CN(Cc1ccco1)c1ccnc(-c2cccc(C#N)c2)n1	none
CCOC(=O)C1=C(CNCc2ccccc2Cl)NC(=O)NC1c1ccc2c(c1)OCO2 (stereo unspecified)	Tau filament bind 15.8µM, ERK AVP block inconclusive
N=C(N)SCc1cccc2c(=O)cc(-c3ccccc3)oc12	none
COc1nc(C#N)nc(N(C)C)n1	Tau filament bind 13µM
CCOc1ccccc1N1CCN(S(=O)(=O)CC)CC1	none
CC1CCN(CC(=O)N2c3ccccc3Sc3cc4ccccc4cc32)CC1	none
CCNc1ncc2nc(C)c(=O)n(Cc3cccs3)c2n1	ERK AVP block 16µM
COc1cc(CNCCO)ccc1OCC(=O)Nc1ccc(Br)cc1	none
Cc1cc(NC(=O)Cc2cccs2)no1	Tau filament bind 16µM
c1ccc(N2CCN(c3ncnc4sc5c(c34)CCC5)CC2)cc1	ERK AVP block inconclusive
Cn1c(CNc2ccc(Cl)cc2)nc2ccccc21	ERK AVP block inconclusive
Cc1ccc(-c2nnc(N3CCN(C(=O)c4ccco4)CC3)c3ccccc23)cc1	ERK AVP block 25µM
COc1ccc(C(=O)Nc2cccc(C(C)=O)c2)cc1S(=O)(=O)N1CCOCC1	ERK AVP block inconclusive
N=C1CCC[C@@H]1C(=S)SCCC(N)=O	none
S[C@@H]1CCCN(Cc2ccccc2)C1	none
O=C1C(=O)c2ccccc2C(O)=C1Cc1ccccc1	none
O=c1c2ccccc2sc2c(CO)ccc(NCCN3CCCCC3)c12	Tau filament bind 3.16µM
CN1CCc2c(sc3c2c(=O)n(-c2ccccc2)c2nnc(SCc4ccc(Cl)cc4)n32)C1	Tau filament bind 3.2µM
Clc1ccc(OCc2nnc3n2N=C(c2ccc4c(c2)OCCO4)CS3)c(Cl)c1	none
